# Test results: PubChem BioAssay
# Activity calls are given as the source filed them. Unless noted, no stated cut-off is given here; in the data, active means inhibition above about 80%; inactive means the rest.
# Tests used:
# [1] = galactose survival enhancers in mitochondrial complex I cybrids – cell-based, galactose medium, ATP luminescence, primary screen (AID 1645843;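 active means z-score of at least 1.8 in each of two replicates, scored against plate mean and spread of sample wells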;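 further: positive z means more ATP and so rescue of galactose-driven cybrid death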); conditions: complex I mutant cybrid cells, 72 h, stronger effect = higher value
# [2] = growth inhibition, single agent or in combination, cell-based, chromothripsis tumors, cisplatin or BGB combos (AID 1671449); conditions: LFS_MB_P medulloblastoma cells;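 further: cells exposed for 96 hours; 0% = vehicle DMSO and 100% = killing by high DMSO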
# [3] = growth inhibition, single agent and combos, cell-based, chromothripsis tumors, cisplatin or BGB combos (AID 1671450); conditions: HDN33 neuroblastoma cells, stronger effect = higher value;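 further: cells exposed to compound for four days; 0% = vehicle DMSO and 100% = cell killing by high DMSO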
# [4] = growth inhibition, single agents and combos, ICB984, cell-based, cisplatin or BGB combos, synergistic combos for chromothripsis tumors (AID 1671451; call rule not given here;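 further: cells exposed for 96 hours before readout; 0% = vehicle DMSO and 100% = killing by high DMSO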); conditions: ICB984 medulloblastoma cells, drug combinations, stronger effect = higher value
# [5] = growth inhibition, single agents and combos, LFS_MB_1R, cell-based, cisplatin or BGB combos, synergistic combos for chromothripsis tumors (AID 1671452); conditions: LFS_MB_1R medulloblastoma cells, stronger effect = higher value;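 further: cells exposed for 96 hours before readout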
# [6] = growth inhibition, single agents and combos, HTB85, cell-based, BGB or cisplatin IC20 combos, synergistic combos for chromothripsis tumors (AID 1671453); conditions: HTB85 osteosarcoma cells, drug combinations, stronger effect = higher value;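 further: cells exposed for 96 hours before readout; 0% = vehicle DMSO and 100% = high DMSO killing control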
# [7] = growth inhibition, single agents and combos, CRL2098, cell-based, BGB or cisplatin IC20 combos, synergistic combos for chromothripsis tumors (AID 1671454); conditions: CRL2098 osteosarcoma cells, drug combinations, stronger effect = higher value;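 further: cells exposed for 96 h before readout; 0% = vehicle DMSO and 100% = killing by high DMSO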
# [8] = growth inhibition, single agents and combos, HD-MB03, cell-based, BGB or cisplatin IC20 combos, synergistic combos for chromothripsis tumors (AID 1671455; in the data active means inhibition above about 83%;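 further: 0% = vehicle DMSO and 100% = high DMSO as cytotoxic control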); conditions: HD-MB03 medulloblastoma cells, stronger effect = higher value
# [9] = growth inhibition, single agents and combos, UWB1.289, cell-based, BGB or cisplatin combos, synergistic combos for chromothripsis tumors (AID 1671456); conditions: UWB1.289 ovarian carcinoma cells, stronger effect = higher value;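 further: cells exposed to compound for four days; 0% = vehicle DMSO and 100% = killing by high DMSO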
# [10] = growth inhibition, single agents and combos, LFS_MB_2R, cell-based, cisplatin combos, synergistic combos for chromothripsis tumors (AID 1671457); conditions: LFS_MB_2R medulloblastoma cells, stronger effect = higher value;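 further: cells exposed to compound for four days before readout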
# [11] = growth inhibition, MDA-MB-436, cell-based, BGB or cisplatin combos, synergistic combos for chromothripsis tumors (AID 1671458; call rule not given here;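 further: cells exposed for 96 hours; 0% = vehicle DMSO and 100% = killing by high DMSO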); conditions: MDA-MB-436 breast carcinoma growth inhibition, drug combinations, stronger effect = higher value
# [12] = UWB1.289_BRCA1 ovarian cancer growth, cell-based, BGB or cisplatin combinations (AID 1671459); conditions: UWB1.289 BRCA1 ovarian carcinoma, drug combinations, stronger effect = higher value
# [13] = drug combination toxicity in non-malignant astrocytes – cell-based, BGB or cisplatin IC20 combos, cytotoxicity control for chromothriptic childhood tumor combination screen (AID 1671460); conditions: Human astrocytes, viability inhibition, drug combinations, at 0.5 µM, stronger effect = higher value;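 further: cells exposed to compounds for 96 hours before viability readout; 0% = vehicle and 100% = killing control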
# [14] = BT084 cell growth, single and combined drugs, ICGC_MB145, cisplatin and BGB IC40 combos (AID 1671461); conditions: BT084 medulloblastoma cells, drug combinations, stronger effect = higher value;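 further: cells exposed to drugs for 96 hours; 0% = vehicle DMSO and 100% = high DMSO full killing control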
# [15] = RCMB18 cell growth, single agent and combined, cisplatin and BGB IC40 combos (AID 1671462); conditions: RCMB18 medulloblastoma cells, stronger effect = higher value;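 further: cells exposed to compound for four days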
# [16] = CRL1545 cell growth, single agent and combined, cisplatin and BGB IC20 combos (AID 1671464); conditions: CRL1545 osteosarcoma cells, stronger effect = higher value;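 further: cells exposed to compound for 96 hours before readout; 0% = vehicle DMSO and 100% = high DMSO killing control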
# [17] = measured here: combination with BGB IC40, at 0.05 µM
# [18] = measured here: with BGB IC20 combination, at 0.5 µM
# [19] = measured here: with cisplatin IC20 combination, at 0.5 µM
# [20] = measured here: combination with cisplatin, at 0.5 µM
# [21] = measured here: combination with cisplatin, at 5 µM
smiles,measurement,setting,value
C=C1C2(C(=O)N3CCC(c4ccccc4F)C3)CCC(C2)C1(C)C (centres undefined),z-score,[1],1.09 (inactive)
CC(C)C(=O)SCCCCCCC(=O)Nc1nc(-c2ccccc2)cs1,inhibition,"[2]; at 0.5 µM, stronger effect = higher value",-25.8% (inactive)
same,inhibition,"[2]; measured here: combination with BGB IC20, at 0.005 µM",-14.6%
same,inhibition,"[2]; measured here: combination with BGB IC40, at 0.005 µM",-57.5%
same,inhibition,[2]; [17],-33.9%
same,inhibition,"[2]; measured here: combination with cisplatin, at 0.5 µM, stronger effect = higher value",-38.9%
same,inhibition,"[2]; measured here: combination with cisplatin, at 5 µM, stronger effect = higher value",85.2%
same,inhibition,"[3]; BGB combo, at 5 µM",48.9%
same,inhibition,[3]; at 0.5 µM,6.91% (inactive)
same,inhibition,"[3]; cisplatin combo, at 5 µM",45.1%
same,inhibition,[3]; [18],1.56%
same,inhibition,[3]; [19],14.6%
same,inhibition,"[3]; single agent, at 5 µM",57.6%
same,inhibition,"[4]; BGB IC20 combo, at 0.005 µM",16.1%
same,inhibition,"[4]; BGB IC40 combo, at 0.005 µM",-25.2%
same,inhibition,"[4]; BGB IC40 combo, at 0.05 µM",31.3%
same,inhibition,[4]; at 0.5 µM,-31.1% (inactive)
same,inhibition,"[4]; cisplatin combo, at 0.05 µM",28%
same,inhibition,"[4]; cisplatin combo, at 0.5 µM",-33.4%
same,inhibition,"[4]; cisplatin combo, at 5 µM",-7.7%
same,inhibition,"[4]; measured here: 5 uM single agent, at 5 µM",4.47%
same,inhibition,[5]; at 0.5 µM,-22% (inactive)
same,inhibition,[5]; [17],-72.1%
same,inhibition,[5]; [20],-44.8%
same,inhibition,[5]; [21],68.5%
same,inhibition,[6]; at 0.5 µM,-4.36% (inactive)
same,inhibition,"[6]; measured here: with BGB IC20, at 0.5 µM",2.11%
same,inhibition,"[6]; measured here: with BGB IC20, at 5 µM",19%
same,inhibition,"[6]; measured here: with cisplatin IC20, at 0.5 µM",-21.4%
same,inhibition,"[6]; measured here: with cisplatin IC20, at 5 µM",38.3%
same,inhibition,"[6]; single agent, at 5 µM",22.2%
same,inhibition,[7]; at 0.5 µM,-30.2% (inactive)
same,inhibition,"[7]; measured here: combination with BGB at IC20, at 0.5 µM",-44.3%
same,inhibition,"[7]; measured here: combination with cisplatin at IC20, at 0.5 µM",-19.3%
same,inhibition,[8]; at 0.5 µM,4.11% (inactive)
same,inhibition,"[8]; measured here: combo with BGB at IC20, at 0.5 µM",5.74%
same,inhibition,"[8]; measured here: combo with cisplatin at IC20, at 0.5 µM",11.7%
same,inhibition,[9]; at 0.5 µM,5.55% (inactive)
same,inhibition,"[9]; measured here: inhibition with BGB combination, at 0.05 µM",-30.6%
same,inhibition,"[9]; measured here: inhibition with cisplatin combination, at 0.05 µM",-3.57%
same,inhibition,[10]; at 0.5 µM,-13.4% (inactive)
same,inhibition,[10]; [20],-25.2%
same,inhibition,[10]; [21],54.7%
same,inhibition,[11]; at 0.5 µM,-7.93% (inactive)
same,inhibition,"[11]; measured here: BGB combination, at 0.5 µM",-9.46%
same,inhibition,"[11]; measured here: BGB combination, at 5 µM",10.2%
same,inhibition,"[11]; measured here: cisplatin combination, at 0.5 µM",-23.5%
same,inhibition,"[11]; measured here: cisplatin combination, at 5 µM",18.2%
same,inhibition,"[12]; BGB combination, concentration series, at 5 µM",37.8%
same,inhibition,[12]; at 0.5 µM,9.48% (inactive)
same,inhibition,"[12]; cisplatin combination, concentration series, at 5 µM",66.2%
same,inhibition,[13],31.1% (inactive)
same,inhibition,[13]; measured here: combo with BGB IC20,34.6%
same,inhibition,[13]; measured here: combo with cisplatin IC20,18.5%
same,inhibition,[14]; at 0.5 µM,-9.26% (inactive)
same,inhibition,"[14]; cisplatin combination, at 0.5 µM",-8.48%
same,inhibition,"[14]; cisplatin combination, at 5 µM",42.4%
same,inhibition,"[14]; measured here: BGB IC40 combination 0.05 uM, at 0.05 µM",-39.7%
same,inhibition,"[14]; single agent, at 5 µM",71.8%
same,inhibition,[15]; at 0.5 µM,-9.74% (inactive)
same,inhibition,"[15]; cisplatin combo, at 5 µM",41%
same,inhibition,"[15]; measured here: BGB IC40 combination, at 0.05 µM",12.2%
same,inhibition,[15]; [20],-9.58%
same,inhibition,"[15]; single agent, at 5 µM",36.3%
same,inhibition,[16]; at 0.5 µM,33.1% (inactive)
same,inhibition,[16]; [18],24.9%
same,inhibition,[16]; [19],36.2%
same,inhibition,"[16]; single agent, at 0.05 µM",0.931%
same,inhibition,"[16]; single agent, at 5 µM",46.6%
